Among the data in the supplement of paper PMC8253809 are growth inhibition values, retold here.

Each structure is given as a SMILES string. Where “and” joins values, the source holds several entries; their conditions need not be identical. Equal entries are not always repeated.

The test system of the first assay is HNSC. In words: growth inhibition (% activity, log2 RLU normalised to DMSO / staurosporine); higher = more growth inhibition. To be noted: 33 µM. A digest of the protocol: (§1)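 The growth-inhibition value comes from CellTiter-Glo luminescence, log2-transformed, normalised per plate to % activity between solvent and positive control wells, and taken as the median over replicates. Treatment of pHGG cell lines and H9-derived neural stem cells with approved drugs was at a single final concentration of about 33 μM, in triplicate, for 7 days at 37 °C, 5% CO2.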
In the case of `NC[C@H]1O[C@H](O[C@H]2[C@H](O)[C@@H](O[C@H]3O[C@H](CO)[C@@H](O)[C@H](N)[C@H]3O)[C@H](N)C[C@@H]2N)[C@H](N)C[C@@H]1O`, the growth inhibition was -1.87%.

In the case of `CN[C@@H]1[C@H](O[C@H]2[C@H](O[C@H]3[C@H](O)[C@@H](O)[C@H](N=C(N)N)[C@@H](O)[C@@H]3N=C(N)N)O[C@@H](C)[C@]2(O)C=O)O[C@@H](CO)[C@H](O)[C@H]1O`, the growth inhibition was -0.954%.

Turning to `CN1C[C@@H]2C[C@H]1CN2c1cc2c(cc1F)c(=O)c(C(=O)O)cn2C1CC1`, the growth inhibition was 7.67%.

For `O=C1C(=O)c2ccccc2C(O)=C1C1CCC(c2ccc(Cl)cc2)CC1` (stereo not drawn), the growth inhibition was found to be 2.01%.

Regarding `CCN(CC)C(=O)/C(C#N)=C/c1cc(O)c(O)c([N+](=O)[O-])c1`, the growth inhibition is -2.42%.

For the compound `CCOC(=O)C1=C(C)NC(C)=C(C(=O)OC)C1c1cccc(Cl)c1Cl` (stereo not drawn), the growth inhibition is 5.27%.

Take `CCCCCCCCCC(=O)N[C@@H](Cc1c[nH]c2ccccc12)C(=O)N[C@@H](CC(N)=O)C(=O)N[C@@H](CC(=O)O)C(=O)N[C@@H]1C(=O)NCC(=O)N[C@@H](CCCN)C(=O)N[C@@H](CC(=O)O)C(=O)N[C@H](C)C(=O)N[C@@H](CC(=O)O)C(=O)NCC(=O)N[C@H](CO)C(=O)N[C@@H]([C@H](C)CC(=O)O)C(=O)N[C@@H](CC(=O)c2ccccc2N)C(=O)O[C@@H]1C`: the growth inhibition is -6.45%.

On to `CC(=O)Oc1cc2c(s1)CCN(C(C(=O)C1CC1)c1ccccc1F)C2` (stereo not drawn), for which the growth inhibition stood at 0.528%.

`Cc1[nH]c(=O)c(C#N)cc1-c1ccncc1`: the growth inhibition was 3.65%.

`CC[N+](CC)(CC)CCOc1cccc(OCC[N+](CC)(CC)CC)c1OCC[N+](CC)(CC)CC`: the growth inhibition turned out to be 1.9%.

`CN1CCN2c3ccccc3Cc3ccccc3C2C1` (stereo not drawn): the growth inhibition worked out at 2.01%.

For `Cc1cn([C@@H]2C[C@@H](O)[C@H](CO)O2)c(=O)[nH]c1=O`, the growth inhibition came to 1.03%.

With `Nc1ccc(C(=O)NCC(=O)O)cc1`, the growth inhibition is -1.34%.

As for `CNC(=C[N+](=O)[O-])NCCSCc1ccc(CN(C)C)o1`, the growth inhibition is 9.82%.

For `COC1C(O)CC(=O)OC(C)CC=CC=CC(OC2CCC(N(C)C)C(C)O2)C(C)CC(CC=O)C1OC1OC(C)C(OC2CC(C)(O)C(O)C(C)O2)C(N(C)C)C1O` (stereo not drawn), the growth inhibition was -0.2%.

Turning to `Cc1c(Cl)cccc1Nc1ccccc1C(=O)O`, the growth inhibition was 4.89%.

On to `CC(=O)OCC(=O)[C@@]12OC(C)(C)O[C@@H]1C[C@H]1[C@@H]3C[C@H](F)C4=CC(=O)C=C[C@]4(C)[C@@]3(F)[C@@H](O)C[C@@]12C`, for which the growth inhibition stood at 5.54%.

For `O=C1N=C(O)NC1(c1ccccc1)c1ccccc1`, the growth inhibition is 0.737% and -1.81%.

Regarding `CC[C@H](C)C(=O)O[C@H]1C[C@H](O)C=C2C=C[C@H](C)[C@H](CC[C@@H](O)C[C@@H](O)CC(=O)O)[C@H]21`, the growth inhibition was 17.3%.

As to `C=C[C@]1(C)C[C@@H](OC(=O)CSC(C)(C)CNC(=O)[C@H](N)C(C)C)[C@]2(C)[C@H](C)CC[C@]3(CCC(=O)[C@H]32)[C@@H](C)[C@@H]1O`, the growth inhibition amounted to 15.7%.

As for `N=C(N)c1ccc2cc(OC(=O)c3ccc(N=C(N)N)cc3)ccc2c1`, the growth inhibition was 2.26%.

Take `CCC(=O)NCC[C@@H]1CCc2ccc3c(c21)CCO3`: the growth inhibition turned out to be 3.01%.

As to `OCC(O)CN1CCN(c2ccccc2)CC1` (stereo not drawn), the growth inhibition was -3.11%.

Turning to `CNC(=O)c1cc(Oc2ccc(NC(=O)Nc3ccc(Cl)c(C(F)(F)F)c3)c(F)c2)ccn1`, the growth inhibition stood at 39.1%.

In the case of `CCn1cc(C(=O)O)c(=O)c2cnc(N3CCCC3)nc21`, the growth inhibition was -2.86%.

Regarding `Cc1c(-c2ccc(O)cc2)n(Cc2ccc(OCCN3CCCCCC3)cc2)c2ccc(O)cc12`, the growth inhibition came out at 26.1%.

For `Nc1nc2n[nH]nc2c(=O)[nH]1`, the growth inhibition turned out to be 56.2%.

On to `CCC(C)C1OC2(CCC1C)CC1CC(CC=C(C)C(OC3CC(OC)C(OC4CC(OC)C(O)C(C)O4)C(C)O3)C(C)C=CC=C3COC4C(O)C(C)=CC(C(=O)O1)C34O)O2` (stereo not drawn), for which the growth inhibition stood at 27.4%.

`O=C([O-])[C@H](O)[C@@H](O)[C@H](O)[C@H](O)CO.[Na+]`: the growth inhibition was determined as 3.09%.

In the case of `CC(C(=O)O)c1ccc(C(=O)c2cccs2)cc1` (stereo not drawn), the growth inhibition is -0.802%.

Consider `COc1c2occc2cc2ccc(=O)oc12`, for which the growth inhibition is 0.777%.

`C[C@@H]1CN(c2c(F)c(N)c3c(=O)c(C(=O)O)cn(C4CC4)c3c2F)C[C@H](C)N1`: the growth inhibition stood at 33.6%.

As to `Cc1cc(=O)n(-c2ccccc2)n1C`, the growth inhibition is -1.87%.

With `NCCCCCC(=O)O`, the growth inhibition came to 0.436%.

In the case of `Nc1nc2[nH]cc(CCc3ccc(C(=O)N[C@@H](CCC(=O)O)C(=O)O)cc3)c2c(=O)[nH]1`, the growth inhibition was -0.517%.

`Cc1onc(-c2ccccc2)c1C(=O)N[C@@H]1C(=O)N2[C@@H]1SC(C)(C)[C@@H]2C(=O)O`: the growth inhibition is -4.11%.

On to `Nc1cccc2c1CN(C1CCC(=O)NC1=O)C2=O` (stereo not drawn), for which the growth inhibition is 4.5%.

Consider `COc1ccccc1N1CCN(CC(O)COc2cccc3ccccc23)CC1` (stereo not drawn), for which the growth inhibition was determined as 0.281%.

Take `CC1CNc2c(cccc2S(=O)(=O)N[C@@H](CCCNC(=N)N)C(=O)N2CC[C@@H](C)C[C@@H]2C(=O)O)C1` (stereo partly drawn): the growth inhibition was found to be 12.3%.

Another assay has as its system SUDIPGIV (diffuse intrinsic pontine glioma line)
The description is as above. The note with it: 33 µM. An outline of the steps: as §1
Turning to `NC[C@H]1O[C@H](O[C@H]2[C@H](O)[C@@H](O[C@H]3O[C@H](CO)[C@@H](O)[C@H](N)[C@H]3O)[C@H](N)C[C@@H]2N)[C@H](N)C[C@@H]1O`, the growth inhibition was -0.0713%.

As to `CN[C@@H]1[C@H](O[C@H]2[C@H](O[C@H]3[C@H](O)[C@@H](O)[C@H](N=C(N)N)[C@@H](O)[C@@H]3N=C(N)N)O[C@@H](C)[C@]2(O)C=O)O[C@@H](CO)[C@H](O)[C@H]1O`, the growth inhibition is -0.137%.

With `CN1C[C@@H]2C[C@H]1CN2c1cc2c(cc1F)c(=O)c(C(=O)O)cn2C1CC1`, the growth inhibition was 4.42%.

On to `O=C1C(=O)c2ccccc2C(O)=C1C1CCC(c2ccc(Cl)cc2)CC1` (stereo not drawn), for which the growth inhibition was 3.44%.

For `CCN(CC)C(=O)/C(C#N)=C/c1cc(O)c(O)c([N+](=O)[O-])c1`, the growth inhibition was -1.01%.

For the compound `CCOC(=O)C1=C(C)NC(C)=C(C(=O)OC)C1c1cccc(Cl)c1Cl` (stereo not drawn), the growth inhibition amounted to 3.57%.

On to `CCCCCCCCCC(=O)N[C@@H](Cc1c[nH]c2ccccc12)C(=O)N[C@@H](CC(N)=O)C(=O)N[C@@H](CC(=O)O)C(=O)N[C@@H]1C(=O)NCC(=O)N[C@@H](CCCN)C(=O)N[C@@H](CC(=O)O)C(=O)N[C@H](C)C(=O)N[C@@H](CC(=O)O)C(=O)NCC(=O)N[C@H](CO)C(=O)N[C@@H]([C@H](C)CC(=O)O)C(=O)N[C@@H](CC(=O)c2ccccc2N)C(=O)O[C@@H]1C`, for which the growth inhibition was -2.57%.

`CC(=O)Oc1cc2c(s1)CCN(C(C(=O)C1CC1)c1ccccc1F)C2` (stereo not drawn): the growth inhibition was -0.967%.

`Cc1[nH]c(=O)c(C#N)cc1-c1ccncc1`: the growth inhibition worked out at 2.63%.

With `CC[N+](CC)(CC)CCOc1cccc(OCC[N+](CC)(CC)CC)c1OCC[N+](CC)(CC)CC`, the growth inhibition was -0.653%.

As for `CN1CCN2c3ccccc3Cc3ccccc3C2C1` (stereo not drawn), the growth inhibition was -0.203%.

Consider `Cc1cn([C@@H]2C[C@@H](O)[C@H](CO)O2)c(=O)[nH]c1=O`, for which the growth inhibition was -0.72%.

For the compound `Nc1ccc(C(=O)NCC(=O)O)cc1`, the growth inhibition is 1.42%.

On to `CNC(=C[N+](=O)[O-])NCCSCc1ccc(CN(C)C)o1`, for which the growth inhibition was 1.43%.

For the compound `COC1C(O)CC(=O)OC(C)CC=CC=CC(OC2CCC(N(C)C)C(C)O2)C(C)CC(CC=O)C1OC1OC(C)C(OC2CC(C)(O)C(O)C(C)O2)C(N(C)C)C1O` (stereo not drawn), the growth inhibition was -0.377%.

Regarding `Cc1c(Cl)cccc1Nc1ccccc1C(=O)O`, the growth inhibition was -2.4%.

Turning to `CC(=O)OCC(=O)[C@@]12OC(C)(C)O[C@@H]1C[C@H]1[C@@H]3C[C@H](F)C4=CC(=O)C=C[C@]4(C)[C@@]3(F)[C@@H](O)C[C@@]12C`, the growth inhibition is -2.88%.

In the case of `O=C1N=C(O)NC1(c1ccccc1)c1ccccc1`, the growth inhibition is -0.112% and -1.42%.

As to `CC[C@H](C)C(=O)O[C@H]1C[C@H](O)C=C2C=C[C@H](C)[C@H](CC[C@@H](O)C[C@@H](O)CC(=O)O)[C@H]21`, the growth inhibition was 1.99%.

Consider `C=C[C@]1(C)C[C@@H](OC(=O)CSC(C)(C)CNC(=O)[C@H](N)C(C)C)[C@]2(C)[C@H](C)CC[C@]3(CCC(=O)[C@H]32)[C@@H](C)[C@@H]1O`, for which the growth inhibition is 29.9%.

As to `N=C(N)c1ccc2cc(OC(=O)c3ccc(N=C(N)N)cc3)ccc2c1`, the growth inhibition was found to be 1.8%.

Consider `CCC(=O)NCC[C@@H]1CCc2ccc3c(c21)CCO3`, for which the growth inhibition is 0.00903%.

On to `OCC(O)CN1CCN(c2ccccc2)CC1` (stereo not drawn), for which the growth inhibition is -1.45%.

Consider `CNC(=O)c1cc(Oc2ccc(NC(=O)Nc3ccc(Cl)c(C(F)(F)F)c3)c(F)c2)ccn1`, for which the growth inhibition turned out to be 1.19%.

Take `CCn1cc(C(=O)O)c(=O)c2cnc(N3CCCC3)nc21`: the growth inhibition is -0.463%.

In the case of `Cc1c(-c2ccc(O)cc2)n(Cc2ccc(OCCN3CCCCCC3)cc2)c2ccc(O)cc12`, the growth inhibition was 18.8%.

`Nc1nc2n[nH]nc2c(=O)[nH]1`: the growth inhibition worked out at 32.2%.

Take `CCC(C)C1OC2(CCC1C)CC1CC(CC=C(C)C(OC3CC(OC)C(OC4CC(OC)C(O)C(C)O4)C(C)O3)C(C)C=CC=C3COC4C(O)C(C)=CC(C(=O)O1)C34O)O2` (stereo not drawn): the growth inhibition worked out at 0.217%.

On to `O=C([O-])[C@H](O)[C@@H](O)[C@H](O)[C@H](O)CO.[Na+]`, for which the growth inhibition is 1.5%.

As to `CC(C(=O)O)c1ccc(C(=O)c2cccs2)cc1` (stereo not drawn), the growth inhibition was -4.32%.

Take `COc1c2occc2cc2ccc(=O)oc12`: the growth inhibition was -2.41%.

Turning to `C[C@@H]1CN(c2c(F)c(N)c3c(=O)c(C(=O)O)cn(C4CC4)c3c2F)C[C@H](C)N1`, the growth inhibition turned out to be 1.6%.

Regarding `Cc1cc(=O)n(-c2ccccc2)n1C`, the growth inhibition was determined as 0.134%.

Regarding `NCCCCCC(=O)O`, the growth inhibition was found to be 1.23%.

Take `Nc1nc2[nH]cc(CCc3ccc(C(=O)N[C@@H](CCC(=O)O)C(=O)O)cc3)c2c(=O)[nH]1`: the growth inhibition is 2.12%.

Take `Cc1onc(-c2ccccc2)c1C(=O)N[C@@H]1C(=O)N2[C@@H]1SC(C)(C)[C@@H]2C(=O)O`: the growth inhibition was 0.237%.

For the compound `Nc1cccc2c1CN(C1CCC(=O)NC1=O)C2=O` (stereo not drawn), the growth inhibition worked out at 1.6%.

`COc1ccccc1N1CCN(CC(O)COc2cccc3ccccc23)CC1` (stereo not drawn): the growth inhibition is -1.37%.

With `CC1CNc2c(cccc2S(=O)(=O)N[C@@H](CCCNC(=N)N)C(=O)N2CC[C@@H](C)C[C@@H]2C(=O)O)C1` (stereo partly drawn), the growth inhibition was found to be 1.8%.
